# Data reported in PubChem BioAssay AID577 (University of Pittsburgh Molecular Library Screening Center, 2007).
# Hit rate of the full screen: of about 65,000 compounds, about 120 (0.18%) were called active. Cut-off read from the data, not from the text of the source: active = z-score below about -3; inactive = the rest. For the sample, actives were picked, then their nearest neighbours and some compounds at random.
# Target: Genome polyprotein (West Nile virus) (UniProt P06935)
# Assay: inhibitors of WNV NS2B-NS3 protease, primary screen, biochemical, fluorogenic substrate (AID 577)
# Conditions: fluorogenic substrate Ex360/Em465, stronger effect = lower value
# Sequence of Genome polyprotein (West Nile virus) (P06935 1371-1501 limits assumed): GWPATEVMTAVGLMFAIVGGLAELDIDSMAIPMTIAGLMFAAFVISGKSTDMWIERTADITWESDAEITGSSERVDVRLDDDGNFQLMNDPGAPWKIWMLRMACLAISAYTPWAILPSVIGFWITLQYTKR
# Sequence of Genome polyprotein (West Nile virus) (P06935 1502-1679 limits assumed): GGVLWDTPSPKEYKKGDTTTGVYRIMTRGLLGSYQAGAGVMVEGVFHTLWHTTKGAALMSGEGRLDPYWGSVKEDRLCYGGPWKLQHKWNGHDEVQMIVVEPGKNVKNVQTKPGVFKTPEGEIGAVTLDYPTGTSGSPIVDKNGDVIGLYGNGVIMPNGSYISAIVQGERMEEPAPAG
row,SMILES,z-score
1,O=C(CSC1=Nc2ccccc2C2=NC(c3ccccc3)C(=O)N12)NCC1CCCO1 (centres undefined),-0.94 (inactive)
2,Cc1ccc(S(=O)(=O)n2nc(OC(=O)C(C)(C)C)cc2N)cc1,0.18 (inactive)
3,O=C(O)C1CCN1C1CCCCC1 (centres undefined),-0.3 (inactive)
4,O=C(CN1C(=O)COc2ccccc21)Nc1ccc(F)cc1,1.4 (inactive)
5,O=C(NCc1cccnc1)c1ccc(CS(=O)(=O)c2ccc(Br)cc2)o1,-0.48 (inactive)
6,CCC(C)(NC(=O)c1ccccn1)C(=O)NC1CCCCC1 (centres undefined),0.53 (inactive)
7,O=C1Nc2ccccc2C12Nc1ccccc1S2 (centres undefined),-0.84 (inactive)
8,CCCn1c(=O)c2[nH]c(C3CCCC3)nc2n(CCC)c1=O,0.05 (inactive)
9,COC(=O)c1cc(NC2c3ccccc3C(=O)N2c2ccc(Cl)cn2)cc(C(=O)OC)c1 (centres undefined),-0.39 (inactive)
10,CCOC(=O)c1sc(NC(=O)C(CC)Sc2nccn2C)nc1C (centres undefined),0.77 (inactive)
11,CCOc1ccc(-c2nnc(-c3ccco3)o2)cc1,-0.08 (inactive)
12,O=C(CNC(=O)c1ccc(Cl)cc1Cl)NCC(=O)Nc1ccccc1N1CCOCC1,-1.5 (inactive)
13,CCCCOC(=O)NCN1C(=O)C2C3C=CC(C3)C2C1=O (centres undefined),0.28 (inactive)
14,COC(=O)c1oc2ccc(Br)cc2c1NC(C)=O,0.25 (inactive)
15,c1ccc(-c2nnc3n2NC(c2ccc4c(c2)OCO4)S3)cc1 (centres undefined),-0.39 (inactive)
16,CCCn1c(O)c(CN2CCCC(C)C2)c(C)c(C#N)c1=O (centres undefined),-0.51 (inactive)
17,O=c1c2c(nc3n1CCCCC3)sc1c(O)cccc12,-0.99 (inactive)
18,CCCCc1nc2ccccc2c(NC(=O)CN2CCN(C)CC2)c1CCC,-1.27 (inactive)
19,CCOC(=O)C1CCN(C(=O)CC2C(=O)N(Cc3ccccc3)C(C)c3nc4ccccc4n32)CC1 (centres undefined),-0.76 (inactive)
20,CCC(C)n1[nH]c(=O)c2c(C)cc(C)nc21 (centres undefined),0.11 (inactive)
21,COCCN1Cc2cccc(C(=O)Nc3ccccc3OC)c2C1=O,-0.41 (inactive)
22,O=S(=O)(CCc1nc2ccccc2o1)c1ccc(Cl)cc1,0.84 (inactive)

row,SMILES,z-score
1,CCOc1ccc(OCC)c(NC(=O)CSc2nnc(Cn3cnc4ccccc43)n2C)c1,1.68 (inactive)
2,O=C1CCC(Cc2ccccc2)N1 (centres undefined),0.78 (inactive)
3,CCOc1ccccc1Oc1cn[nH]c1-c1ccc(OC)cc1O,-0.64 (inactive)
4,COCc1cc(C)nc(SCC(=O)Nc2cccc(C)c2)c1C#N,1.36 (inactive)
5,CN1CCN(C(=O)c2ccc(NS(=O)(=O)c3ccccc3)cc2)CC1,0.73 (inactive)
6,CC(C)(C)c1ccc(C(=O)NCCC(=O)NCc2ccco2)cc1,0.25 (inactive)
7,CCOC(=O)N1CCN(C(=O)c2ccc(S(=O)(=O)c3ccc(C)cc3)c(NC(C)=O)c2)CC1,0.25 (inactive)
8,O=C(Cn1cnc2c(nnn2-c2ccccc2)c1=O)N1CCC(Cc2ccccc2)CC1,2.2 (inactive)
9,O=C(Nc1nnc(-c2ccc(Cl)cc2)o1)c1ccccc1Br,2.56 (inactive)
10,COc1ccc(CCNC(=O)CSc2nnc(-c3cccc(F)c3)o2)cc1OC,0.62 (inactive)
11,Cc1ccc2c(c1)NCC(C(=O)NC1CCC(C)CC1)O2 (centres undefined),0.12 (inactive)
12,Cc1cccc(-n2c(N)cc(=O)nc2SC(C)C(=O)NC2CCCCC2)c1 (centres undefined),-0.09 (inactive)
13,CS(=O)(=O)c1ccc2nc(NC(=O)C3CCCCC3)sc2c1,-0.5 (inactive)
14,CC1Cc2ccccc2N1C(=O)CSc1nnc(-c2ccc(S(=O)(=O)N3CCCCC3)cc2)o1 (centres undefined),0.94 (inactive)
15,CNC(=O)n1ccc(C(=O)N2CCCCC2)n1,1.25 (inactive)
16,O=C(Nc1ccccc1N1CCCCC1)c1ccc2nccnc2c1,-0.92 (inactive)
17,O.O.O.O=S(=O)([O-])OC[C@H]1O[C@@H](O[C@]2(COS(=O)(=O)[O-])O[C@H](OS(=O)(=O)[O-])[C@@H](OS(=O)(=O)[O-])[C@@H]2OS(=O)(=O)[O-])[C@H](OS(=O)(=O)[O-])[C@@H](OS(=O)(=O)[O-])[C@@H]1OS(=O)(=O)[O-].[Al],-0.72 (inactive)
18,C=CCn1c(COc2cccc3cccnc23)nnc1SCC(=O)OC,-1.04 (inactive)
19,Cc1cccc2nc(CNc3ccc(F)cc3)cn12,-0.49 (inactive)
20,CCOC(=O)N1CCN(CC(=O)c2ccc3c(c2)CCN3)CC1,-0.8 (inactive)
21,Cc1cc2nc(-c3ccc(NC(=O)c4cccnc4)cc3)oc2cc1C,-0.13 (inactive)
22,CCCCn1c(CCCNC(=O)CC)nc2ccccc21,0.2 (inactive)

row,SMILES,z-score
1,Cc1ccc(NC(=O)C2CCCN(S(=O)(=O)c3c(C)noc3C)C2)c(C)c1 (centres undefined),-1.04 (inactive)
2,Cc1c(C(=O)NCC2CCCO2)sc2nc(-c3ccccc3)cn12 (centres undefined),0.86 (inactive)
3,COc1ccc(S(=O)(=O)N2CCN(c3ncnc4c(-c5ccccc5)nsc34)CC2)cc1,-0.64 (inactive)
4,O=S(=O)(NCc1ccccn1)c1ccc(F)cc1,-0.56 (inactive)
5,CCCS(=O)(=O)N1CCCC(C(=O)N2CCN(c3ccccc3)CC2)C1 (centres undefined),0.81 (inactive)
6,COc1ccc(CCNS(=O)(=O)c2ccc(F)cc2)cc1OC,-0.37 (inactive)
7,Cc1ccccc1-c1nc(CS(=O)(=O)CC(=O)N2CCc3ccccc3C2)c(C)o1,-0.21 (inactive)
8,C=CCOc1ccc(/C=N/n2cncn2)cc1OC,1.7 (inactive)
9,CC1Cc2ccccc2N1C(=O)CSc1nc2ccccc2o1 (centres undefined),-0.42 (inactive)
10,Nc1cc(OC(=O)c2ccccc2Br)nn1S(=O)(=O)c1ccccc1,-6.2 (active)
11,O=C(c1cccc(S(=O)(=O)N2CCOCC2)c1)N1CCOCC1,-0.56 (inactive)
12,COc1ccc2oc(C)c(NC(C)=O)c2c1,-0.59 (inactive)
13,COc1ccc(-n2c(SCC(=O)Nc3ccc4c(c3)OCO4)nnc2C(C)N2CCCCC2)cc1 (centres undefined),-0.67 (inactive)
14,Fc1ccc(OCc2nn3c(Cn4nnc5ccccc54)nnc3s2)cc1,1.56 (inactive)
15,Clc1ccc(Cc2nn3c(-c4ccncc4)nnc3s2)cc1,0.04 (inactive)
16,CC(=O)C1=C(O)C(=O)N(c2ccc(S(N)(=O)=O)cc2)C1c1ccccc1F (centres undefined),-0.26 (inactive)
17,CC(=O)N1CCN(C(=O)c2cccc(S(=O)(=O)Nc3ccc(C)cc3)c2)CC1,-4.83 (active)
18,CCOC(=O)N1CCC(NC(=O)C(C)n2c3ccccc3c3cnn(C)c(=O)c32)CC1 (centres undefined),-0.72 (inactive)
19,Cc1cc(N2CCCC2=O)cc(C)c1S(N)(=O)=O,0.56 (inactive)
20,O=c1[nH][nH]c(=O)c2cc(N3CCCC3)ccc12,0.92 (inactive)
21,Cc1ccc(F)cc1NC(=O)c1cccc(N(C)C)c1,-0.19 (inactive)
22,O=C(O)C1C2C=CC(C2)C1C(=O)N1CCN(CCO)CC1 (centres undefined),0.43 (inactive)

row,SMILES,z-score
1,Clc1ccc(C=NC23CN4CN(CN(C4)C2)C3)cc1,1.48 (inactive)
2,COCCCN(C(=O)Cn1ncc2c(=O)oc3ccc(C)cc3c21)C(C)c1ccncc1 (centres undefined),-0.67 (inactive)
3,Cc1ccc(-n2c(Cc3cccs3)nnc2SCC(=O)OC(C)C)cc1,-0.91 (inactive)
4,COc1cccc(-c2nn(C)c3sc(C(=O)N4CCN(c5ccccc5)CC4)cc23)c1,-0.13 (inactive)
5,CC(C)n1c(C(O)c2ccccc2)nc2ccccc21 (centres undefined),-1.05 (inactive)
6,O=C(c1ccccc1)c1cccn1CC(=O)N1CCN(c2ccc(F)cc2)CC1,-1.05 (inactive)
7,CCOCC(=O)NCc1ccc2c(c1)cc(C)n2C,-0.69 (inactive)
8,CCOC(=O)c1ccc(Nc2cc(C)nc3nc(C)nn23)cc1,-0.96 (inactive)
9,COc1ccc(/C(O)=C2/C(=O)C(=O)N(c3nc(C)c(C)s3)C2c2ccco2)cc1 (centres undefined),-0.46 (inactive)
10,O=C(Nc1ccccc1N1CCCCC1)c1cccc(F)c1,0.74 (inactive)
11,COC(=O)c1ccccc1NC(=O)CSc1ccccn1,-0.33 (inactive)
12,Cc1noc(C)c1S(=O)(=O)NCCc1ccc(S(N)(=O)=O)cc1,-0.09 (inactive)
13,Cn1c(=O)[nH]c(=O)c2c1nc(NCCCn1ccnc1)n2Cc1cccc(Br)c1,-0.12 (inactive)
14,CSCCC(NC(=O)C1CCC(C)CC1)C(=O)NCc1ccco1 (centres undefined),0.29 (inactive)
15,CCNC(=O)N1CCNC(=O)C1CC(=O)Nc1ccc(C(=O)OCC)cc1 (centres undefined),-0.78 (inactive)
16,CC(=O)N1C(=O)C2(Nc3ccccc3N2)c2ccccc21,-0.34 (inactive)
17,CCOC(=O)c1cnc(-n2nc(C)cc2C)nc1-n1nc(C)cc1C,0.5 (inactive)
18,CN(C)c1nc(N)nc(CSc2nnnn2-c2cccc3ccccc23)n1,-0.13 (inactive)
19,CCSC1(SCC)N=C(N)C2(C#N)C(c3ccccc3)NC(C)=CC12C#N (centres undefined),-1.23 (inactive)
20,CC(=O)Nc1cccc2c1[n+]([O-])c(C)c(C)[n+]2[O-],1.06 (inactive)
21,O=C(Nc1cccc(Cl)c1)OCc1ccccn1,0.46 (inactive)
22,Cn1nc(-c2ccc(N3CCOCC3)c(NC(=O)c3ccccc3)c2)c2ccccc2c1=O,-0.07 (inactive)

row,SMILES,z-score
1,Cc1cc2cc(CN(Cc3cccs3)Cc3nnnn3CC3CCCO3)c(=O)[nH]c2cc1C (centres undefined),-0.04 (inactive)
2,Cc1cc(N2C(=O)C(=O)/C(=C(/O)c3ccc(Cl)cc3)C2c2cccc(Br)c2)no1 (centres undefined),0.05 (inactive)
3,COc1ccc(NC(=O)CN(C)S(=O)(=O)c2ccccc2)cc1OC,-0.74 (inactive)
4,CC(NC(=O)CN1CCN(Cc2ccc(Cl)cc2)C1=O)c1ccc2c(c1)OCCO2 (centres undefined),0.67 (inactive)
5,COc1ccc(OC)c(S(=O)(=O)Nc2ccccc2F)c1,0.89 (inactive)
6,CC(C)Cn1c(CN(Cc2ccccc2)Cc2ccccc2)nc2c1c(=O)n(C)c(=O)n2C,0.14 (inactive)
7,Cc1noc(C)c1COC(=O)Cn1c(C)nc2ccccc21,-1.33 (inactive)
8,CC(C)CCNC(=O)CN(C(=O)Cn1nnc(-c2ccc(F)cc2)n1)C1CCCC1,-0.44 (inactive)
9,Cn1c(NC(=O)c2ccco2)c(-c2ccccc2Cl)c(=O)c2ccccc21,-0.04 (inactive)
10,CCCN(CCC)CCNC(=O)c1cc2c(C)nc3ccccc3c2o1,0.99 (inactive)
11,O=C(O)Cc1ccc(NC(=O)C2CCCCC2C(=O)O)cc1 (centres undefined),0.69 (inactive)
12,Cc1ccc(C(C(=O)NC2CCCC2)N(Cc2ccco2)C(=O)CCC(=O)Nc2ccccn2)cc1 (centres undefined),0.98 (inactive)
13,COc1ccccc1CNC(=O)CCn1c(=O)sc2ccccc21,0.34 (inactive)
14,CCOC(=O)C1CCCN(C(=O)Cn2ncc3c(=O)oc4ccc(C)cc4c32)C1 (centres undefined),-0.8 (inactive)
15,CCOc1ccccc1Nc1nnc(SCC(=O)Nc2cc(C)on2)s1,-1.46 (inactive)
16,CC(C(=O)N1CCOCC1)N1c2cccc3cccc(c23)S1(=O)=O (centres undefined),-0.43 (inactive)
17,Cc1cc(C)c(C)c(S(=O)(=O)Nc2ccc(O)cc2)c1C,-1.62 (inactive)
18,O=C(NCC1CCCO1)C(C(=O)c1ccccc1)n1cc(Cl)ccc1=O (centres undefined),-0.94 (inactive)
19,c1ccc(-c2cc(-c3nnc4sc(-c5ccccn5)nn34)[nH]n2)cc1,-1.41 (inactive)
20,O=C(NCc1ccco1)c1ccc(CS(=O)(=O)Cc2ccc(F)cc2)o1,-0.19 (inactive)
21,COc1cc2c(cc1NC(=O)CN1CCN(S(=O)(=O)c3ccc(F)cc3)CC1)oc1ccccc12,-0.05 (inactive)
